Screening results: PubChem BioAssay, National Center for Advancing Translational Sciences (NCATS)
Epigenetic mod: qHTS Assay for Epigenetic Modulators | Potency, µM (doses to about 46.1 µM), inactives show at the top dose GFP derepression (activation) | AID 597, 2007 | mouse C127i GFP locus derepression, cytometry, 30 h | actives 0.09% (n = 68,000); note: % of control where 0% means no effect
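Derepression screen: silenced CMV-GFP reporter in murine C127i cells, 30 h compound incubation at 37 C, washed cells imaged by laser-scanning cytometer to enumerate GFP-expressing objects of 20 to 120 um.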
HBB splicing: qHTS Assay for Modulators of Hemoglobin Beta Chain Splicing; HBB splicing reporter cell assay, activation; EGFP reporter with mutant IVS2-654 intron; response scale: normalised to 500 nM splice-correcting PNA; Potency, µM (top dose mostly 46.1 µM), without a hit: at the top dose activation, actives largely listed as activators; actives 0.06% (n = 65,000); AID 925, 2007; note: potency is the fitted concentration of half-maximal effect; 0% is about no effect
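Compounds were applied for 2 days to HeLa EGFP-654 cells, 500/well in Optimem with 2% FCS. The reporter's EGFP is disrupted by mis-splicing of beta-globin intron IVS2-654. Readout: summed well GFP fluorescence from 488 nm laser scanning; reference was 500 nM antisense […] 654 PNA.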
UbGFP stabilizer: Ubiquitin-GFP Assay; Potency, µM (highest dose often 45.9 µM), inactives show at the top dose activation (GFP accumulation), actives largely listed as activators; 67,000 tested, under 10 active; Ubiquitin-GFP reporter cells, proteasome inhibition, GFP fluorescence; response scale: untreated = 0%, 10 µM MG-132 = 100%; active = well fitted activation curve with a large enough effect, not every such curve was filed as active; inconclusive = small, poorly fitted or top-dose-only effect, or another doubt; inactive = no such curve, though single readings can be large or run the other way; note: potency is the fitted concentration of half-maximal effect
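U2OS Ub(G76V)-GFP reporter; O/N plating, 0.5% FBS; cpd 46 uM–2.9 nM, 4 h, 37 °C; GFP+ cell count, 488/515 nm; norm. to basal vs 10 uM MG-132; CRC fit.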
USP2a inhib: qHTS Assay for Inhibitors of Ubiquitin-specific Protease USP2a | Ubiquitin carboxyl-terminal hydrolase 2 (Homo sapiens), O75604 | USP2a enzymatic assay, qHTS inhibition | Potency, µM (doses to about 38.3 µM), without a hit: at the top dose activity change, negative = inhibition, most hits filed as inhibitors | actives 0.1% (n = 60,000); note: potency is the fitted concentration of half-maximal effect; nearly all actives have a fitted effect of over 60% in size
Target sequence (O75604 whole entry, looked up): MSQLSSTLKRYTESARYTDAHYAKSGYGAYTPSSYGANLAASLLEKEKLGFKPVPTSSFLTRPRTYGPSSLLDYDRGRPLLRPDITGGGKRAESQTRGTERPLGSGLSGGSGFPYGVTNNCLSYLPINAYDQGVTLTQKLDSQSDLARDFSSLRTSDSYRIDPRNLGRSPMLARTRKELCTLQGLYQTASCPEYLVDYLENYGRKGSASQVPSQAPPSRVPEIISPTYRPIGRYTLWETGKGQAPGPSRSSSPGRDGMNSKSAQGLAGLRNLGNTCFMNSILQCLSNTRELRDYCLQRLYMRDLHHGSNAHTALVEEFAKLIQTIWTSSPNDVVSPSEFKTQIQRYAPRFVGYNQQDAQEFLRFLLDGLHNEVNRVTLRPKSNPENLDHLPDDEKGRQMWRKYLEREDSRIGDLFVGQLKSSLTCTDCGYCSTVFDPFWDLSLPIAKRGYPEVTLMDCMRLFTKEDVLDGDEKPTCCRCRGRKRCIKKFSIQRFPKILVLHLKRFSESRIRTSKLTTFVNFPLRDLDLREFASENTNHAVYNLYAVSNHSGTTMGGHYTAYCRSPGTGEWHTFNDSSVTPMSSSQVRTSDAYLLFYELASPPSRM
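Inhibition is measured in a cell-free coupled assay with 20 nM USP2 core, 20 nM Ub-PLA2 and 20 uM NBD C6-HPC, 2.5 h incubation. Activity normalized to NEM control.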
Hsp90 Hop PPI: qHTS Assay for Disrupters of an Hsp90 Co-Chaperone Interaction; Hsp90 C-terminal peptide / TPR2A (Hop) interaction, human; AlphaScreen TPR2A-His6 binding biotin-Hsp90 C-terminal peptide; Potency, µM (series often up to 57 µM), inactives show top-dose activity change, negative = inhibition; actives 0.44% (n = 71,000); AID 595, 2007; active = well fitted curve in either direction with a large enough effect; inconclusive = small, poorly fitted or top-dose-only effect, or another doubt; note: potency is the fitted concentration of half-maximal effect; % is set by controls: 0 for no effect and ±100 for the full control effect
The depositor's hits bear a star; ? = inconclusive; . = not tested or not shown; [ ] = dose if it differs, or a comment. This is a sample that favours compounds with a hit; in the whole collection about 0.44% have one here. Unless noted, calls come from the whole dose curve; as a rule, active = well fitted curve in the direction sought with a large enough effect; inconclusive = small, poorly fitted or top-dose-only effect, or another doubt; inactive = no such curve, though single readings can be large; an effect the other way counts as inactive or inconclusive.

SMILES	Epigenetic mod	HBB splicing	UbGFP stabilizer	USP2a inhib	Hsp90 Hop PPI
Cc1c2ccccc2c(CSC(=N)N)c2ccccc12	3%[9.22 µM]	1%[9.22 µM]	1%[9.17 µM]	.	14%[11 µM]
CN(C)c1ncc2nc(-c3cccs3)c(=O)n(C3CC3)c2n1	2%[9.22 µM]	1%	10%	182%	4µM*
O=C(c1cccc(F)c1)N1CCC2(CC1)CN(c1cccc(-c3ccccc3)c1)C2	2%[9.22 µM]	1%	12%	83%	?
COc1ccc(-c2cc(C(F)(F)F)nc(N3CCCCC3)n2)cc1OC	-1%	1%	3%	?	25µM*
CC(=O)O[C@H]1CC[C@@]2(C)[C@@H](CC[C@@]3(C)[C@H]2C(=O)C=C2[C@H]4C[C@](C)(C(=O)OCCN5CCCCC5)CC[C@]4(C)CC[C@@]23C)C1(C)C	0%[9.22 µM]	.	1%	.	-4%
O=C1O/C(=C\Br)CC[C@@H]1c1cccc2ccccc12	-1%	0%	0%	7%	-11%
CCN1C(=S)SC(=O)C1=C1C=C(C)N(Cc2ccco2)C(C)=C1	8%	13µM*	-8%	16%	-18%
Cc1nc2cnc(N(C)C)nc2n(Cc2cccs2)c1=O	0%[9.22 µM]	1%	-8%	37%	7%
CC1(C)OCC(CSC2=C(SCC3COC(C)(C)O3)C(=O)c3ncccc3C2=O)O1 (stereo unspecified)	.	?	.	.	16µM*
C/C(=C\CNc1ncnc2c1ncn2[C@@H]1O[C@@H](CO)[C@@H](O)[C@H]1O)CO	-2%[9.22 µM]	.	8%	.	-4%
Nc1nc(-c2cc(-c3cccc4ccccc34)nc(N)n2)cc(-c2cccc3ccccc23)n1	0%[9.22 µM]	1%[9.22 µM]	0%[9.17 µM]	.	1%[11 µM]
COc1ccc(N2CCN(c3oc(COc4ccc(Cl)cc4)nc3C#N)CC2)cc1	16%[20.6 µM]	.	.	.	.
O=c1c(-c2ccccc2)nc2cnc(N3CCOCC3)nc2n1CCc1ccccc1	-6%[9.22 µM]	3%	1%	61%	5µM*
CCOC(=O)C1CCN(Cc2ccc(O)c3ncccc23)CC1	?	.	0%	10%	5µM*
COc1ccc(-c2cc(C(F)(F)F)nc(N3CCCCCC3)n2)cc1	0%	-2%	3%	-9%	25µM*
O=c1c(-c2ccccc2)nc2cnc(Oc3ccccc3)nc2n1C1CC1	2%[9.22 µM]	2%	12%	103%	-1%
COc1ccc(-c2coc3ccc(O[C@@H]4O[C@@H](COC(C)=O)[C@@H](OC(C)=O)[C@@H](OC(C)=O)[C@H]4OC(C)=O)cc3c2=O)cc1	0%[9.22 µM]	.	10%	.	5%
CN(O)/C=c1/ccc2c(n1)C(=O)C=CC=2	2%	4%[1.84 µM]	7%	23%	2µM*
CN(C)c1ncc2nc(-c3ccccc3)c(=O)n(CCc3ccccc3)c2n1	3%[9.22 µM]	0%	0%	8%	-8%
Cc1c2ccccc2c(C)c2c1ccc1ccccc12	.	-1%	.	.	32µM*
COc1ccc(-c2nc3cnc(N(C)C)nc3n(CCc3ccccc3)c2=O)cc1	0%[9.22 µM]	1%	-1%	4%	0.63µM*
CN(C)c1ncc2nc(CCc3ccccc3)c(=O)n(Cc3cccs3)c2n1	0%[9.22 µM]	0%	5%	69%	25µM*
Nc1ccn([C@H]2CC[C@H](CO)O2)c(=O)n1	2%	0%	0%	.	-4%
CN(C)c1ncc2nc(-c3cccs3)c(=O)n(Cc3cccs3)c2n1	8%[9.22 µM]	?	6%	85%	-5%
Cc1c(Cl)cccc1N1C(=O)c2ccccc2C1=O	0%	0%	-13%	0%	-2%
SMILES	Epigenetic mod	HBB splicing	UbGFP stabilizer	USP2a inhib	Hsp90 Hop PPI
CN1CCN(c2ncc3nc(-c4cccs4)c(=O)n(Cc4ccc(F)cc4)c3n2)CC1	4µM*	?	?	89%	1%
Cc1cc(NC(=O)Nc2ccc(N(C)C)cc2)c2cc(F)cc(F)c2n1	3%	.	3%	.	7.9µM*
COc1cccc(Cn2c(=O)c(-c3cccs3)nc3cnc(Nc4cccc(OC)c4)nc32)c1	0%[9.22 µM]	10µM*	7%	158%	7.9µM*
Cc1ccc(C(=O)O[C@@H](C(=O)O)[C@@H](OC(=O)c2ccc(C)cc2)C(=O)O)cc1 (tested in a mixture with another compound)	-2%	3%	-9%	-1%	-7%
CCOc1ccc(-n2c3nc4ccccc4nc3c3c(=O)n(Cc4ccco4)cnc32)cc1	9%[20.6 µM]	.	.	.	.
Cc1ccccc1N1C(=O)c2cccc3c(N(C)CCO)ccc(c23)C1=O	-2%	20µM*	12%	20%	11%
COc1ccc(C2C(C#N)=C(N)N3C(=C2C#N)Sc2ccccc23)cc1 (stereo unspecified)	13µM*	28%	15%	12%	5%
COc1ccccc1C(=O)Nc1cc(Cl)ccc1O	-3%[20.6 µM]	.	.	.	.
Cc1cc(C)cc(-n2c3nc4ccccc4nc3c3c(=O)n(Cc4ccco4)cnc32)c1	13µM*	.	.	.	.
COC(=O)[C@@H]1C[C@H]1[C@@H](NC(=O)OCc1ccccc1)c1ccccc1	.	1%	.	.	-3%
COc1ccc(-c2cc(C(F)(F)F)nc(N3CCN(c4ccccc4)CC3)n2)cc1OC	2%	-1%	-4%	1%	-6%
c1ccc2c(c1)-c1cccc3c1c-2cc1ccccc13	.	0%	.	.	5µM*
COc1ccc(NC(=O)N2CC[C@@]3(CCCN(C(C)=O)C3)C2)cc1	-4%[9.22 µM]	-1%	-11%	10µM*	-5%
COc1ccc(NC(=O)N2CCCC3(CCN(C(C)=O)CC3)C2)cc1	0%[9.22 µM]	6%	-3%	-3%	-6%
COc1ccc(N2CCN(c3oc(COc4ccccc4)nc3C#N)CC2)cc1	-1%	.	-3%	-8%	13µM*
N#Cc1ccc(OC(=O)c2ccc(N=C(N)N)cc2)cc1	0%[9.22 µM]	1%[9.22 µM]	-5%[9.17 µM]	.	2%[11 µM]
N[C@@H](Cc1cc(-c2ccc(Cl)cc2Cl)cc(CP(=O)(O)O)c1O)C(=O)O	0%	.	-3%	.	-3%
CCOc1ccccc1C(=O)Nc1cc(Cl)ccc1O	1%	-1%	-2%	13µM*	3%
O=C(Oc1cccc2cccnc12)c1ccc(Br)o1	5µM*	.	-2%	?	25µM*
CN1CCCN(C(=O)c2cc(=O)[nH]c3ccccc23)c2nc3ccccc3nc21	2%	-4%	3%	-1%	-4%
O=c1c(-c2cccs2)nc2cnc(Oc3ccccc3)nc2n1C1CC1	3%[9.22 µM]	4%	6%	176%	20µM*
Cc1cc(NC(c2cccnc2)c2ccc3cccnc3c2O)no1 (stereo unspecified)	20%	-2%	0%	6%	4µM*
CN1CCCN(C(=O)Cc2c(Cl)cccc2Cl)c2nc3ccccc3nc21	4%	10µM*	-5%	-4%	?
